# Assay results taken from PubChem BioAssay AID371 (SRMLSC, 2006).
# Where “and” joins values, the source holds several entries; their conditions need not be identical. Identical values can stand only once. In all, about 3,300 compounds went through this assay and about 280 (8.5%) were called active.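 Rule for the calls: active = mean growth inhibition over the two runs of 50% or more; inactive = mean growth inhibition under 50%.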 The full list was thinned out, with actives kept by preference.
# Test: A549 NSCLC cell proliferation inhibitors – ATP luminescence, human non-small cell lung line, primary screen (AID 371);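 note: compound exposure lasted 72 h before the ATP read; 0% = untreated cell signal and 100% = no luminescence left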
# Conditions: at 10 µM, hits give high values
row,SMILES,growth inhibition
1,COC(=O)c1ccccc1N1C(=O)[C@@H]2C(c3ccc(Br)cc3)=NO[C@@H]2C1=O,3.29% (inactive)
2,CCCC1C2C(=O)N(c3ccccc3OC)C(=O)C2ON1c1ccccc1 (stereo not drawn),5.99% (inactive)
3,CCCCCCCC(=O)OCC(=O)[C@@]1(O)CC[C@H]2[C@@H]3CCC4=CC(=O)CC[C@]4(C)[C@H]3[C@@H](O)C[C@@]21C,26.8% (inactive)
4,CCNc1nc(Oc2ccccc2)nc(OC(C)C(=O)OCC)n1 (stereo not drawn),-2.75% (inactive)
5,COC(=O)CSc1nc(N)nc(C)c1Br,0.51% (inactive)
6,CCOC(=O)C1=C(C)NC(=O)C1CC(=O)Nc1ccccc1 (stereo not drawn),-0.76% (inactive)
7,COc1ccc(OC)c(C2C(C(=O)c3sc(C)nc3C)=C(O)C(=O)N2CCN2CCOCC2)c1 (stereo not drawn),5.82% (inactive)
8,COc1ccc(C2=Nn3c(nnc3-c3ccccn3)SC2)cc1,50.1% (active)
9,COc1cccc(-c2nc(N3CCCCC3)c3ccccc3n2)c1O,49.3% (inactive)
10,CC(C)(C#N)C(C)(C)c1nn[nH]n1,-3.48% (inactive)
11,CN(C)C(CN1C(=O)C2CC=CCC2C1=O)c1cn(C)c2ccccc12 (stereo not drawn),-4.21% (inactive)
12,CCCCCSc1nc(O)cc(=O)[nH]1,-0.41% (inactive)
13,Cc1ccc2[nH]c3c(N4CCCCCC4)ncnc3c2c1,72.1% (active)
14,COc1ccc(C=NCCCN2CCOCC2)cc1,2.05% (inactive)
15,N#CC1=C(SCc2ccccc2)NC2=C(C(=O)CCC2)C1c1ccc2c(c1)OCO2 (stereo not drawn),35.2% (inactive)
16,COc1cc(-n2c3nc4ccccc4nc3c3c(=O)n(Cc4ccco4)cnc32)cc(OC)c1OC,4.1% (inactive)
17,COc1ccc(/C(O)=C2/C(=O)C(=O)N(CCN3CCOCC3)C2c2ccccn2)cc1OC (stereo not drawn),0.85% (inactive)
18,COC(=O)CC1=C(C(=O)OC)C(c2ccncc2)C(C#N)=C(N)O1 (stereo not drawn),3.31% (inactive)
19,Cc1c(C(=O)O)c(=S)sn1CCOc1ccccc1,3.85% (inactive)
20,CN(C)CC(O)COc1ccc(C(C)(C)c2ccc(OCC(O)CN(C)C)cc2)cc1 (stereo not drawn),89.2% (active)
21,O=c1c2ccccc2ncn1Cc1ccco1,1.72% (inactive)
22,CSc1nc(N)nc(SCC(=O)CC(=O)OC(C)C)c1C#N,7.59% (inactive)
23,Cn1c(OCc2cccnc2)nc2c1c(=O)n(Cc1ccc(Cl)cc1)c(=O)n2C,35.5% (inactive)
24,CC1C[C@@]2(NC(=O)NC2=O)C(C)CN1C (stereo partly drawn),2.94% (inactive)

row,SMILES,growth inhibition
1,COc1cccc(-c2nnc3sc(-c4ccccc4)nn23)c1,8.34% (inactive)
2,c1ccc2c(c1)[nH]c1c(N3CCSCC3)ncnc12,33.6% (inactive)
3,CCSc1nc(N)c2c3c(sc2n1)CCC3,6.53% (inactive)
4,CCCCN(CCCC)c1nc2ccccc2nc1C(C#N)C(=O)NCCCOC (stereo not drawn),9.29% (inactive)
5,c1ccc(N2CCN(c3nc(-c4ccccn4)nc4ccccc34)CC2)cc1,64.6% (active)
6,CCOC(=O)c1c(C)[nH]c(/C(C)=N/O)c1C,12.8% (inactive)
7,COC(=O)c1cc(S(=O)(=O)N2CCOCC2)c(N2CCOCC2)cc1N1CCOCC1,8.19% (inactive)
8,CC(C)c1nc(NCCN2CCOCC2)c(C#N)c2c1COC(C)(C)C2,20.7% (inactive)
9,N#C/C(C(=O)N1CCOCC1)=C1/SC(Cc2ccccc2)C(=O)N1c1ccccc1 (stereo not drawn),0% (inactive)
10,CCC(=O)Nc1nc2ccccc2n1CCN(C)C,4.62% (inactive)
11,Cn1c(=O)[nH]c(=O)c2c1nc(Br)n2CCSc1ncccn1,4.37% (inactive)
12,CCc1cccc(C)c1N(C(=O)Cn1c(=O)[nH]c2ccccc21)C(C)COC (stereo not drawn),17.6% (inactive)
13,CCN(CC)CCn1c(O)c(N=O)c2ccccc21,2.91% (inactive)
14,COc1ccccc1-c1nnc2n1N=C(c1ccc(O)c(O)c1)CS2,74.4% (active)
15,COC(=O)CSc1nc(C)c(Oc2ccccc2)c(=O)[nH]1,-3.23% (inactive)
16,Cc1cccc(N2C(=O)CC(N3CCN(Cc4ccc(Cl)cc4)CC3)C2=O)c1 (stereo not drawn),-1.79% (inactive)
17,C[C@]12CC[C@@H]3c4ccc(OC(=O)c5ccccc5)cc4CC[C@H]3[C@@H]1CC[C@@H]2O,73.8% (active)
18,C[C@]12CC[C@@H]3c4ccc(O)cc4CC[C@H]3[C@@H]1CC[C@@H]2OC(=O)CCC(=O)O,14.8% (inactive)
19,CCOC(=O)C1=C(C)N=C2SC(C)C(=O)N2C1c1cccc(F)c1 (stereo not drawn),-4.33% (inactive)
20,[N-]=[N+]=CC(=O)c1ccnc(C(=O)C=[N+]=[N-])c1,23.6% (inactive)
21,CC(C)(C)c1ccc(C(O)CCCN2CCC(C(O)(c3ccccc3)c3ccccc3)CC2)cc1 (stereo not drawn),95.9% (active)
22,CCOC(=O)c1n[nH]c2ccccc12,-3.73% (inactive)
23,CCc1nc2n[nH]c(N)c2c2c1CSC(C)(C)C2,12.5% (inactive)
24,CC1(C)Cc2c(C#N)c(N3CCN(C(=O)c4ccccc4)CC3)nc(-c3ccco3)c2CS1,12.2% (inactive)

row,SMILES,growth inhibition
1,COC(=O)c1c(C)[nH]c(C(=O)OCc2ccc(F)cc2)c1C,13% (inactive)
2,COc1cccc(N2CCN(C(=O)c3ccc(=O)oc3)CC2C)c1 (stereo not drawn),-1.33% (inactive)
3,Nc1nc(N)c2nc(-c3ccccc3)c(N)nc2n1,82.4% (active)
4,CC(=O)Nc1cc2c(cc1Br)OCCO2,-4.42% (inactive)
5,COC(=O)CCc1c(C)[nH]c(C(=O)OCc2ccccc2)c1C,3.52% (inactive)
6,COc1nnnc2c1sc1nc(N3CCOCC3)c3c(c12)CC(C)(C)OC3,-0.53% (inactive)
7,Cc1cn([C@H]2C[C@H](N=[N+]=[N-])[C@@H](CO)O2)c(=O)[nH]c1=O,7.02% (inactive)
8,CC(C)CN1C(=O)NC(NC(=O)c2cccnc2)(C(F)(F)F)C1=O (stereo not drawn),-0.36% (inactive)
9,COc1cc(-c2nn3c(C4CCCCC4)nnc3s2)cc(OC)c1OC,18.1% (inactive)
10,COc1ccc(CCn2c(=N)c(C#N)cc3c(=O)n4ccccc4nc32)cc1,11.5% (inactive)
11,COc1ccccc1N1CCN(C(=O)c2c(C)cc(=O)oc2C)CC1,-0.18% (inactive)
12,Fc1ccccc1-c1nc(N2CCCCC2)c2ccccc2n1,47.5% (inactive)
13,Cc1ccc(S(=O)(=O)N2CCN(c3nc(C)c4c(c3C#N)CC(C)(C)OC4)CC2)cc1,30.2% (inactive)
14,CC(=O)Oc1ccc2c(C)cc(=O)[nH]c2c1,10.7% (inactive)
15,NS(=O)(=O)c1ccc(C(=O)O)cc1,-6.06% (inactive)
16,CCCCOc1cc(C(=O)NCCN(CC)CC)c2ccccc2n1,81.4% (active) and 70.4% (active)
17,CCCSc1ccc2nc(NC(=O)OC)[nH]c2c1,53.2% (active)
18,CCCCCn1c2nc3ccccc3nc2c2c(=O)n(CC(C)C)cnc21,-1.51% (inactive)
19,CN1CC2(C)CN(C(c3ccccc3)c3ccccc3)CC(C)(C1)C2O (stereo not drawn),6.36% (inactive)
20,CCSc1nnc(NC(=O)C(C)(C(F)(F)F)C(F)(F)F)s1,61.8% (active)
21,COc1ccc(C2=CC(c3ccc(C)cc3)n3nnnc3N2)cc1 (stereo not drawn),27.9% (inactive)
22,CN1CCN(C(=O)CSc2nc(-c3cccs3)ccc2C#N)CC1,3.23% (inactive)
23,CC1N(O)C(c2ccc(Cl)cc2Cl)N(O)C1(C)C (stereo not drawn),-11.8% (inactive)
24,C=CCc1cccc(CNc2nc3ccccc3n2C(C)C)c1O,74.7% (active)

row,SMILES,growth inhibition
1,C=CCNc1nc(N2CCOCC2)c(C#N)c2c1CN(C)CC2,2.03% (inactive)
2,COc1ccc(Nc2nc(Nc3ccc(OC)cc3)nc(-n3[nH]c(=O)c(C)c3C)n2)cc1,39.1% (inactive)
3,Cn1nccc1C(=O)Nc1ccccc1C(=O)O,2.72% (inactive)
4,CC1(C)Cc2c(sc3ncn4nnnc4c23)CO1,0.79% (inactive)
5,CS(=O)(=O)c1ccc2nc(NC(NC(=O)c3ccco3)(C(F)(F)F)C(F)(F)F)sc2c1,29.9% (inactive)
6,CNC(=O)c1cc2c(ccc3ccccc32)oc1=N,9.88% (inactive)
7,Brc1ccc(-c2cnnc(N3CCCC3)n2)cc1,24% (inactive)
8,Cc1ccc(S(=O)(=O)c2cc3c(=O)n4ccccc4nc3n(C)c2=N)cc1,-2.02% (inactive)
9,Cn1c(NCCN2CCCCC2)cc(=O)n(C)c1=O,-1.36% (inactive)
10,COc1ccccc1C(=O)Nc1cc(Cl)ccc1O,-0.89% (inactive)
11,COc1ccc(-c2cc(=O)[nH]c(=O)[nH]2)cc1,1.67% (inactive)
12,COc1cccc(N2CCN(c3ncnc4c3[nH]c3ccccc34)CC2C)c1 (stereo not drawn),91.9% (active)
13,O=S(=O)(c1ccccc1)N1CCC(N2CCCCCC2)CC1,11.3% (inactive)
14,CC(C)C(=O)N1CCN(c2nc(-c3ccccc3)c3c(c2C#N)CCCC3)CC1,68% (active)
15,C=CCNc1nc(NCc2ccccc2)c(C#N)c2c1CN(C)CC2,70.9% (active)
16,COc1ccc(CCn2c(=N)c(C(=O)NCc3ccco3)cc3c(=O)n4ccccc4nc32)cc1OC,48.2% (inactive)
17,CC(=Nc1cccc(O)c1)c1sc2ccccc2c1O,71.6% (active)
18,CCC(=O)Nc1nc(C)c(Oc2ccccc2)c(=O)[nH]1,1.39% (inactive)
19,CN1CCN(CCCCC(=O)c2ccccc2)CC1,6% (inactive)
20,CC(C)(C)OC(=O)N1CC=C2C(C#N)=C(N)C(C#N)(C#N)[C@H](c3cccnc3)[C@H]2C1,9.35% (inactive)
21,c1ccc(-c2nc(NCC3CCCO3)c3ccccc3n2)nc1 (stereo not drawn),60.2% (active)
